# Tested on: TGFBR1
# 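Note: kd values determined as follow-up on hits from a single-replicate KINOMEscan panel screen.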
row,Compound,Kd
1,Cc1ccc(-c2cc(-c3c[nH]nc3-c3ccccn3)ccn2)cc1 [GW684088],260 nM
2,Cc1cccc(-c2nc(C)cc(Nc3ccncc3)n2)n1 [GSK257997],200 nM
3,Cl.c1ccc(-c2n[nH]cc2-c2ccnc(-c3ccc(CN4CCOCC4)cc3)c2)nc1 [GW776245],150 nM

# Tested on: TGFBR2
row,Compound,Kd
1,Cl.c1ccc(-c2n[nH]cc2-c2ccnc(-c3ccc(CN4CCOCC4)cc3)c2)nc1 [GW776245],210 nM
2,Cc1csc(-c2nc(Nc3ccncc3)c3ccccc3n2)n1 [GW869640],250 nM
3,Cc1cccc(-c2nc(Nc3ccncc3)c3ccccc3n2)n1 [GW855857],290 nM
